These results are taken from PubChem BioAssay (NCATS).

“And” between values parts separate entries of the source, which are not always exact repeats. Equal entries are not always repeated. Records with an inconclusive call do not appear. More than one record can exist for a structure, and the calls need not agree. The source made the active and inactive calls. Calls follow the shape of the dose curve; as a rule, active = well fitted inhibition curve with a large enough effect; inconclusive = small, poorly fitted or top-dose-only effect; inactive = no such curve, though single readings can be large or run the other way.
% is scaled to controls: 0 for no effect and ±100 for the full control effect; potency is read from the fitted curve at half-maximal effect.

A short description of the test: Primary qHTS for inhibitors of nuclear receptor binding SET domain protein 2 (NSD2) in an RCH-ACV wild type WT cells (2C) (AID 1645877). Also: nearly all actives have a fitted effect of over 70% in size. Conditions: RCH-ACV (leukaemia line) NSD2 WT (2C) viability, CellTiter-Glo, 72 h; series mostly up to 44.9 µM; activity change, negative = cell killing: at the top concentration. A general note: Quantitative high-throughput screening tests each substance at several concentrations.
As for `CC(C)C[C@@H](N)[C@H](O)C(=O)N[C@H](C(=O)N[C@H](C(=O)N[C@@H](CC(=O)O)C(=O)O)C(C)C)C(C)C`, the call was inactive.

Turning to `CN(C)N=Nc1nc[nH]c1C(N)=O`, the Potency was 3.72 µM (active).

With `CN(C(Cc1ccc(OS(=O)(=O)c2cccc3cnccc23)cc1)C(=O)N1CCN(c2ccccc2)CC1)S(=O)(=O)c1cccc2cnccc12` (configuration not stated), the Potency was 6.51 µM (active).

With `CNC(=O)[C@H](Cc1ccccc1)NC(=O)[C@H](CC(C)C)[C@H](CSc1cccs1)C(=O)NO`, the “activity change, negative = cell killing” value is 4.12% (inactive).

With `Cc1c(C(=O)Nc2ccc(N3C[C@@H](C)O[C@@H](C)C3)nc2)cccc1-c1ccc(OC(F)(F)F)cc1`, the “activity change, negative = cell killing” value was 1.54% (inactive).

On to `Cc1ccc(S(=O)(=O)Nc2nc3ccccc3nc2Nc2ccc3nsnc3c2)cc1`, for which the Potency was 14.6 µM (active) and inactive.

For the molecule `O=C(O)CCNc1cc(N2CCc3ccccc3CC2)nc(-c2ccccn2)n1`, the Potency result was “inactive”.

For `Cn1c(=O)c(-c2c(Cl)cccc2Cl)cc2cnc(Nc3cccc(C(=O)O)c3)nc21`, the call was inactive.

For the molecule `Cc1cn([C@@H]2C[C@@H](O)[C@H](CO)O2)c(=O)[nH]c1=O`, the “activity change, negative = cell killing” value was 2.1% (inactive).

In the case of `COc1ccc(-c2cc3nccn3c(Nc3ncccc3C(N)=O)n2)cc1OC`, the Potency is 0.728 µM (active).

For the molecule `O=C(NC[C@H](O)CO)c1ccncc1Nc1ccc(I)cc1F`, the Potency was 16.6 µM (active).

Take `Nc1ccn([C@@H]2O[C@H](CO)[C@@H](O)[C@H]2O)c(=O)n1`: the molecule was classed as inactive.

In the case of `CCOc1ccccc1N=Nc1c(C)[nH]n(-c2nc(-c3ccccc3)cs2)c1=O`, the “activity change, negative = cell killing” value was -0.228% (inactive).

Turning to `O=C(NCCCCN1CCOCC1)c1cc2ccccc2o1`, the “activity change, negative = cell killing” value is -8.7% (inactive).

As to `NS(=O)(=O)c1cc(Cl)c(Cl)c(S(N)(=O)=O)c1`, the “activity change, negative = cell killing” value is 3.54% (inactive).

As to `CC(=O)NCCC(=O)N[C@@H](CCC(N)=O)C(=O)N[C@@H](CO)C(=O)N[C@@H](CCC(N)=O)C(=O)N[C@@H](CCC(N)=O)C(=O)N[C@H](C(=O)N[C@@H](Cc1ccccc1)C(=O)N[C@]1(C)CCCCCCC=CCCC[C@@](C)(C(=O)N[C@@H](CCC(N)=O)C(=O)N[C@@H](CC(N)=O)C(N)=O)NC(=O)[C@H](CC(C)C)NC(=O)[C@H](CC(C)C)NC(=O)[C@@H](CCCNC(=N)N)NC(=O)[C@H](Cc2c[nH]c3ccccc23)NC(=O)[C@H](CC(C)C)NC(=O)[C@H](CC(N)=O)NC1=O)[C@H](C)O`, the “activity change, negative = cell killing” value is -9.36% (inactive).

As to `COc1ccc2c(c1)c(C1=C(c3c[nH]c4ccccc34)C(=O)NC1=O)cn2CCCN(C)C`, the Potency is 6.61 µM (active).

On to `CCN(CCO)CCCOc1ccc2c(Nc3cc(CC(=O)Nc4cccc(F)c4)[nH]n3)ncnc2c1`, for which the Potency is 0.132 µM (active).

Turning to `O=C(Nc1cccc(C(F)(F)F)c1)Nc1cc(S(=O)(=O)NC2CC2)ccc1-c1ccsc1`, the Potency was 23 µM (active).

As for `CC(NCCc1ccc(O)cc1)C(O)c1ccc(O)cc1` (configuration not stated), the “activity change, negative = cell killing” value was 0.279% (inactive).

Turning to `Cc1cc(C(C)Nc2ccccc2)c2nc(N3CCOCC3)cc(=O)n2c1` (configuration not stated), the Potency is 2.3 µM (active) and 2.63 µM (active).

As for `CCOC(=O)[C@@H](N)CCC(=O)N[C@@H](CSCc1ccccc1)C(=O)N[C@@H](C(=O)OCC)c1ccccc1`, the Potency was 16.6 µM (active).

In the case of `Cc1ccc(C(=O)N(CCCN)[C@@H](c2oc3cc(Cl)ccc3c(=O)c2Cc2ccccc2)C(C)C)cc1`, the Potency was 0.0263 µM (active).

For the molecule `NC(=O)c1ccc(N(C(N)=O)c2c(F)cccc2F)nc1-c1ccc(F)cc1F`, the “activity change, negative = cell killing” value was -19.8% (inactive).

For `CN1CCN(c2ncc(-c3cc(Cl)cc(Cl)c3Cl)c(N)n2)CC1`, the Potency was 18.6 µM (active).

`C[C@]12CC[C@@H]3c4ccc(O)cc4CC[C@H]3[C@H]1[C@@H](O)[C@@H](O)[C@H]2O`: the “activity change, negative = cell killing” value is -7.63% (inactive).

As to `CC1(C)CC(=O)c2c(C(F)(F)F)nn(-c3ccc(C(N)=O)c(NC4CCC(O)CC4)c3)c2C1` (configuration not stated), the Potency is 57.8 nM (active) and 83.3 nM (active).

For `Cc1cnc(CNC(=O)c2c(=O)c3ccc(N4CCCN(C)CC4)nc3n3c2sc2ccccc23)cn1`, the Potency was 0.121 µM (active).

Regarding `COc1cc(Nc2nc3ccccc3nc2NS(=O)(=O)c2ccc(NC(=O)c3ccc(C)c(OC)c3)cc2)cc(OC)c1`, the result was inactive.

Regarding `Nc1ccc(-c2ccc3ncc4ccc(=O)n(-c5cccc(C(F)(F)F)c5)c4c3c2)cn1`, the Potency was 20.9 nM (active) and 18.4 nM (active).

On to `Cc1ccccc1C(C(=O)NC1CCCCC1)N(C(=O)CNc1ccc(C#N)cc1)c1cccc(F)c1` (configuration not stated), for which the molecule was called inactive.

With `CCOC(=O)N1c2ccc(C(F)(F)F)cc2[C@@H](N(Cc2cc(C(F)(F)F)cc(C(F)(F)F)c2)C(=O)OC)C[C@H]1CC`, the “activity change, negative = cell killing” value was -2.82% (inactive).
